Data from PubChem BioAssay (NCATS).
Results filed as inconclusive are left out. Activity calls are given as the source filed them. Unless noted, calls come from the whole dose curve; as a rule, active = well fitted curve in the direction sought with a large enough effect; inconclusive = small, poorly fitted or top-dose-only effect, or another doubt; inactive = no such curve, though single readings can be large; an effect the other way counts as inactive or inconclusive.

How the values were obtained:
[1] = qHTS for Inhibitors of Plasmodium falciparum (DD2) proliferation (AID 504314);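 note: parasite DNA measured by SYBR Green fluorescence after red cell lysis; plate controls were DMSO vehicle for no effect and artemisinin wells for full effect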
Procedure, shortened: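 Infected RBCs, 0.3% parasitemia, 2.5% Hct; compound 72 h, 37C/5% CO2; lyse + SYBR Green I, RT overnight, dark; read ex485/em535; normalize to DMSO and artemisinin 0.29 uM.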

[2] = qHTS for Inhibitors of Plasmodium falciparum (GB4) proliferation (AID 504315);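 note: 0% = DMSO vehicle and -100% = 0.29 µM artemisinin control; nearly all actives have a fitted effect of over 50% in size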
Procedure, shortened: (§1)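 Erythrocytes infected with P. falciparum line (0.3% parasitemia, 2.5% hematocrit final) incubated with compounds 72 h at 37 °C, 5% CO2; SYBR Green lysis buffer added, fluorescence read next day. Normalized to 0.29 uM artemisinin and DMSO.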

[3] = qHTS for Inhibitors of Plasmodium falciparum (7G8) proliferation (AID 504316);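 note: 0% = DMSO vehicle and -100% = 0.29 µM artemisinin full kill; nearly all actives have a fitted effect of over 65% in size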
Procedure, shortened: as §1

[4] = qHTS for Inhibitors of Plasmodium falciparum (HB3) proliferation (AID 504318);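 note: 0% = DMSO vehicle and -100% = artemisinin control; nearly all actives have a fitted effect of over 60% in size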
Procedure, shortened: as §1

[5] = qHTS for Inhibitors of Plasmodium falciparum (CP250) proliferation (AID 504320);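 note: plate controls were DMSO vehicle for no effect and 0.29 µM artemisinin control for full effect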
Procedure, shortened: as §1

[6] = molecular target: Rap guanine nucleotide exchange factor 3 (Homo sapiens) (UniProt O95398); assay: Confirmatory qHTS for antagonist of cAMP-regulated guanine nucleotide exchange factor 3 (EPAC1) (AID 1645880); settings: EPAC1 Rap1B-BODIPY-GDP exchange, fluorescence; activity, negative = inhibition: at 115 µM (top of the series); note: nearly all actives have a fitted effect of over 55% in size; note: potency is the fitted concentration of half-maximal effect;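 for activity, negative = inhibition: plate controls were DMSO only for no effect and full effect of the ATA control for full effect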
Procedure, shortened: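 Nucleotide exchange uses 100 nM EPAC1, 250 nM RAP1B-BODIPY-GDP and 50 uM GDP, with compounds in a concentration-titration series. After 5 min at room temperature, fluorescence (480 nm ex/540 nm em) is read every 5 min for 30 min. Data are normalized to control ATA and DMSO.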

[7] = molecular target: Rap guanine nucleotide exchange factor 3 (Homo sapiens) (UniProt O95398); assay: Confirmatory qHTS for agonist of cAMP-regulated guanine nucleotide exchange factor 3 (EPAC1) (AID 1645881);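 note: EPAC1 catalysed release of BODIPY-GDP from Rap1B seen as fluorescence loss; 100% = effect of cAMP agonist control; nearly all actives have a fitted effect of over 75% in size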
[8] = molecular target: Rap guanine nucleotide exchange factor 4 (Homo sapiens) (UniProt Q8WZA2); assay: Confirmatory qHTS for agonist of cAMP-regulated guanine nucleotide exchange factor 4 (EPAC2) (AID 1645884);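 note: nucleotide exchange releases bodipy-GDP from Rap1 and this lowers its fluorescence; % is set by controls: 0 for no effect and ±100 for the full control effect; nearly all actives have a fitted effect of over 65% in size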
[9] = molecular target: Rap guanine nucleotide exchange factor 4 (Homo sapiens) (UniProt Q8WZA2); assay: Confirmatory qHTS for antagonist of cAMP-regulated guanine nucleotide exchange factor 4 (EPAC2) (AID 1645885); note: nearly all actives have a fitted effect of over 25% in size; note: potency is the fitted concentration of half-maximal effect; for activity change, negative = inhibition: % is set by controls: 0 for no effect and ±100 for the full control effect
[10] = molecular target: Rap guanine nucleotide exchange factor 3 (Homo sapiens) (UniProt O95398); assay: Counterscreen qHTS for antagonist of cAMP-regulated guanine nucleotide exchange factor 3 (EPAC1) (AID 1645888);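 note: fluorescence loss as bound BODIPY-GDP is released from Rap1B; % of control where 0% means no effect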
Procedure, shortened: (§2)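 Rap1B-BODIPY-GDP 250 nM + GDP 50 uM; cpds 7-pt, final 9.74 nM–152 uM (activator mode) or from 7.32 nM upwards (inhibitor mode); RT; FI 480/540 nm at 5 and 30 min, then ± cAMP, reread.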

[11] = molecular target: Rap guanine nucleotide exchange factor 3 (Homo sapiens) (UniProt O95398); assay: Counterscreen qHTS for agonist of cAMP-regulated guanine nucleotide exchange factor 3 (EPAC1) (AID 1645889); note: % of control where 0% means no effect; nearly all actives have a fitted effect of over 40% in size
Procedure, shortened: as §2

[12] = AP1 Signaling Pathway (AID 357; active = well fitted curve in either direction with a large enough effect, not every such curve was filed as active; note: % is set by controls: 0 for no effect and ±100 for the full control effect); settings: ME-180 AP-1-bla reporter, EGF-induced, beta-lactamase ratio, 5 h; at 7.69 µM (top of the series) unless noted
Procedure, shortened: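 AP-1-bla ME-180 cells with beta-lactamase reporter under AP-1 response element, stimulated with EC50 EGF; compounds titrated, 5 hours at 37 degrees Celsius. CCF4 read at 460/530 nm ratio; positive and negative modulators judged by AC50.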

[13] = NFAT Signaling Pathway (AID 444; active = well fitted curve in either direction with a large enough effect, not every such curve was filed as active;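 note: carbachol stimulus at about its EC50 of 1 µM final; % is set by controls: 0 for no effect and ±100 for the full control effect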); settings: Jurkat NFAT-bla M1, carbachol, beta-lactamase ratio, 5 h; at 7.69 µM (top of the series) unless noted
Procedure, shortened: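 Read-out: CCF4 FRET ratio (460 nm/530 nm) after 1 h RT dye loading, used for %activity and AC50 from titration series. Cells: Jurkat NFAT-β-lactamase/M1 line, treated with compound plus 1 uM carbachol for 5 h, 37 °C.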

[14] = Stat Signaling Pathway (AID 446; active = well fitted curve in either direction with a large enough effect, not every such curve was filed as active;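 note: ME-180 cervical cancer cells given 40 pM IL-6 alongside compound; SIE-controlled beta-lactamase reporter measured as 460/530 nm FRET emission ratio; % is set by controls: 0 for no effect and ±100 for the full control effect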)
Procedure, shortened: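 Reporter line: ME-180 cervical carcinoma, SIE-beta-lactamase. Treatment: compound with 40 pM IL-6, 5 hrs, 37 C, in low-serum OPTI-MEM with 10 mM HEPES pH 7.3. Detection: 460/530 nm fluorescence.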

[15] = molecular target: Glucocorticoid receptor (Homo sapiens) (UniProt P04150); assay: GR-GFP Redistribution (AID 450;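 active = compounds whose dose series gives a full or clear partial fitted curve of increased nuclear translocation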; note: potency is the fitted concentration of half-maximal effect); settings: U2OS GR-GFP nuclear translocation, laser cytometry, 2 h
[16] = qHTS Assay for Identification of Small Molecule Agonists for Hypoxia Response Element Signaling Pathway (AID 914; active = well fitted activation curve with a large enough effect in the signal ratio, with a control signal flat, not every such curve was filed as active; the % refers to the signal ratio; note: % of control where 0% means no effect); settings: ME-180 (cervical carcinoma) HRE-bla reporter, beta-lactamase ratio, CoCl2, 17 h; activation: stronger effect = higher value
Procedure, shortened: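 Compounds in a titration series were added to ME-180 reporter cells alongside an EC50 level of CoCl2. After 17 hours, beta-lactamase activity was read as the 460nm/530nm emission ratio of CCF4, giving AC50 values.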

[17] = molecular target: Catechol O-methyltransferase (Homo sapiens) (UniProt P21964); assay: Confirmatory Screen for Target Class Profiling of Small Molecule Inhibitors of Methyltransferases (AID 1745852; calls by dose curve; note: potency is the fitted concentration of half-maximal effect); settings: MTase-Glo luminescence, SAH detection, recombinant enzyme; measured here: COMT max response; stronger effect = lower value
[18] = molecular target: Guanidinoacetate N-methyltransferase (Homo sapiens) (UniProt Q14353); assay: as above; settings: activity change, negative = inhibition: at 57.3 µM (top of the series) unless noted
[19] = molecular target: Nicotinamide N-methyltransferase (Homo sapiens) (UniProt P40261); assay: as above; settings: MTase-Glo luminescence, SAH detection, recombinant enzyme; measured here: NNMT max response; stronger effect = lower value
[20] = molecular target: Phenylethanolamine N-methyltransferase (Homo sapiens) (UniProt P11086); assay: as above; settings: MTase-Glo luminescence, SAH detection, recombinant enzyme; measured here: PNMT max response; stronger effect = lower value
Sequence of Phenylethanolamine N-methyltransferase (Homo sapiens) (P11086 whole entry, looked up): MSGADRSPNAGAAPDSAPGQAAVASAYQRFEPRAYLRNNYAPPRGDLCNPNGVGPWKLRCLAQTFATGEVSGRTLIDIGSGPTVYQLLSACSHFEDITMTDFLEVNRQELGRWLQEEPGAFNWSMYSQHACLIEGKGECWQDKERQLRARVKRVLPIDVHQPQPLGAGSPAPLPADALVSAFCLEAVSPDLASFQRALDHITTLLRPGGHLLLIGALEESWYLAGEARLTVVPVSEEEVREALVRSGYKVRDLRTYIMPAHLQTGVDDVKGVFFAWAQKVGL

Sequence of Rap guanine nucleotide exchange factor 4 (Homo sapiens) (Q8WZA2 whole entry, looked up): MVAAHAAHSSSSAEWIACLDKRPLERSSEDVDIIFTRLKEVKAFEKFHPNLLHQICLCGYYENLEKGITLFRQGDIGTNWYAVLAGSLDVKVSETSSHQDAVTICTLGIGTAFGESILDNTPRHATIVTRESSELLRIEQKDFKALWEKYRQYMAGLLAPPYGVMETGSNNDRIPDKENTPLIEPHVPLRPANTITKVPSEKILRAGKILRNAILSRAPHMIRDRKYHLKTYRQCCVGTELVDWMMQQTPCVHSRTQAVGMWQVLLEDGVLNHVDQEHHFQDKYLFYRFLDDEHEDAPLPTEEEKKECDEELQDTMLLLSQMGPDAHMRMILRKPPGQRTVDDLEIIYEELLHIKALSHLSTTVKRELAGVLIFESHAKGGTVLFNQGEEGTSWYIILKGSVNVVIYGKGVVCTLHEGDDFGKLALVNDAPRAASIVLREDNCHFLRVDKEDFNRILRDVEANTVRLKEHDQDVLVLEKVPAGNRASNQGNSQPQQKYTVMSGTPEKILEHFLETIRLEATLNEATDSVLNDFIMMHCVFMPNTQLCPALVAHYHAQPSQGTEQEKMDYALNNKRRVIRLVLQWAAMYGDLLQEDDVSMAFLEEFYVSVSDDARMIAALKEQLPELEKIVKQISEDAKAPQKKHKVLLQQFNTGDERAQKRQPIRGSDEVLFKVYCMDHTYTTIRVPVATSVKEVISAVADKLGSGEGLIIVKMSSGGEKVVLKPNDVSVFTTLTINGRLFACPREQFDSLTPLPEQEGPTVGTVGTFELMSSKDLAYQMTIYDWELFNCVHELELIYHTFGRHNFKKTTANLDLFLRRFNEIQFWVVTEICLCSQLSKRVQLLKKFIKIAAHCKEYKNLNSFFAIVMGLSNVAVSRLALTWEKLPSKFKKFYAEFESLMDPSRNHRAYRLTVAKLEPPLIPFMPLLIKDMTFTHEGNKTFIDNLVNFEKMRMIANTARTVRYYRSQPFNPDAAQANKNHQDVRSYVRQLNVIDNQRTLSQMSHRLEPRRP
Sequence of Rap guanine nucleotide exchange factor 3 (Homo sapiens) (O95398 whole entry, looked up): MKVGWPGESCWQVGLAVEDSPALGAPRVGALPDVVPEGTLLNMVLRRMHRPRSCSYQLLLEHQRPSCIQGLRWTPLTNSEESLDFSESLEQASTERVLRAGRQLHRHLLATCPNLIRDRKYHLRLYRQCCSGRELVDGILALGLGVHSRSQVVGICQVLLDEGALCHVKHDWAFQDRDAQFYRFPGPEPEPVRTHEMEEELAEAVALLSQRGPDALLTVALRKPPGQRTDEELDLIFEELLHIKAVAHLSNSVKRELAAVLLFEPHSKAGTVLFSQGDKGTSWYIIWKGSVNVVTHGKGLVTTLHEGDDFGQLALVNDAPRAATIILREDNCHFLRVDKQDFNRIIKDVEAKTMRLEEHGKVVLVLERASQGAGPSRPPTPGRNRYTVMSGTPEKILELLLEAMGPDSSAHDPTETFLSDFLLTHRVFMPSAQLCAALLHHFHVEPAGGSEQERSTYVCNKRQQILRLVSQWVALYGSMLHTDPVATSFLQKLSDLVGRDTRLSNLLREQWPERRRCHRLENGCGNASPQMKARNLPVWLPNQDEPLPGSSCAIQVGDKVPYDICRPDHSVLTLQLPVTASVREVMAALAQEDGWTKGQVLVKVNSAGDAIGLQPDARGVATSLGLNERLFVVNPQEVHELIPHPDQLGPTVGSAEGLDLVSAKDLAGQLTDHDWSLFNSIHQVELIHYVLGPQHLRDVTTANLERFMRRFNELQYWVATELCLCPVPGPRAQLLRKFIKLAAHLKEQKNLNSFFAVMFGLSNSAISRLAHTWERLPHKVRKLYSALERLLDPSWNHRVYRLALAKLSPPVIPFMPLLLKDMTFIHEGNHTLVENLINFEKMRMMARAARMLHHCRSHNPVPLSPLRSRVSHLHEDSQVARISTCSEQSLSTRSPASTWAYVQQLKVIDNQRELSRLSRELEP
Sequence of Glucocorticoid receptor (Homo sapiens) (P04150 whole entry, looked up): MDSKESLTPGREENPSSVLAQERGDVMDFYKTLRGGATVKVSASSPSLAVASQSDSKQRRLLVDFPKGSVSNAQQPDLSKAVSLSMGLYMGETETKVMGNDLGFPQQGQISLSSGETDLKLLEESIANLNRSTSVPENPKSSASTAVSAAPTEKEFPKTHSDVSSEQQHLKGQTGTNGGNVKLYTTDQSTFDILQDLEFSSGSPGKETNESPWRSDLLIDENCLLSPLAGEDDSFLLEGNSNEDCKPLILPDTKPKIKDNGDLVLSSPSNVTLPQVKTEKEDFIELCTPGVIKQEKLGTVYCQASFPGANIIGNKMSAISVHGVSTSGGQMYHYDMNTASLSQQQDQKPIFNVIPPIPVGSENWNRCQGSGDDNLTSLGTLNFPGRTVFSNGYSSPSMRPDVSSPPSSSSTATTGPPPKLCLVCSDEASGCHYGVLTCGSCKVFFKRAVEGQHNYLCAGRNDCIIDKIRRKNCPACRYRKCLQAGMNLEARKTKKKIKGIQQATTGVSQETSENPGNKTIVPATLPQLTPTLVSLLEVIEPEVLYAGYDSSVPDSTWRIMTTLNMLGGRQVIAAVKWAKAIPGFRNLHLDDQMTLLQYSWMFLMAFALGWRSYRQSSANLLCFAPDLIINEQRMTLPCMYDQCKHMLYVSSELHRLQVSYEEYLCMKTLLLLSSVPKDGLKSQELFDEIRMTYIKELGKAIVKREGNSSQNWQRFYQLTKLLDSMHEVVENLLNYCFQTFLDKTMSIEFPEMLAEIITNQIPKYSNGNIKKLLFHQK
Sequence of Catechol O-methyltransferase (Homo sapiens) (P21964 whole entry, looked up): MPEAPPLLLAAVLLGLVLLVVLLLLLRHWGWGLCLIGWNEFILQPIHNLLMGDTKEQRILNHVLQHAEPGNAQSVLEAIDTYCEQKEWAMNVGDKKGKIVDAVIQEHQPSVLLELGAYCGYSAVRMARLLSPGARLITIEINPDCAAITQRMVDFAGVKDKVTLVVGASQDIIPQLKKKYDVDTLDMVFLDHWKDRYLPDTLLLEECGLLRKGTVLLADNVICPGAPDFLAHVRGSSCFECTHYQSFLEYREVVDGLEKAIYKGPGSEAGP
Sequence of Nicotinamide N-methyltransferase (Homo sapiens) (P40261 whole entry, looked up): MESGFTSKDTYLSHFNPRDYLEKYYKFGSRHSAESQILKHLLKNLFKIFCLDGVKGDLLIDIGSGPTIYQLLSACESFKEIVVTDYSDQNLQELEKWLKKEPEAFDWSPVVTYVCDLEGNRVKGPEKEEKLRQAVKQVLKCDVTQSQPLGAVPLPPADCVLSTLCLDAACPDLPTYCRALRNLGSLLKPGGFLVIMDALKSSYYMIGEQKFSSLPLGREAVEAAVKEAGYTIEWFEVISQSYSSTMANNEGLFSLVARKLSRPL

CCN1C(=O)N(S(=O)(=O)C(F)(F)F)[C@@H](c2ccccc2)C(C(=O)OC)=C1C
inactive: outcome [1] | outcome [2] | outcome [3] | outcome [4] | outcome [5] | Potency [6] | Potency [7] | Potency [8] | Potency [9] | Potency [10] | Potency [11]

CC(NC(=O)Nc1ccc(O)cc1)(C(F)(F)F)C(F)(F)F
inactive: activity change, negative = inhibition [12] 5.47% [at 17.2 µM] | activity change, negative = inhibition [13] 11.8% [at 17.2 µM] | outcome [14] | Potency [15] > 20.6 µM | activation [16] 8.6% | Potency [6] | Potency [7] | activation [8] -12.7% [at 17.1 µM, percent relative to cAMP agonist control] | Potency [9] | activity change, negative = inhibition [10] -9.73% [at 30.8 µM] | activation [11] 3.78% [at 30.8 µM]

COc1ccc(/C=N/Nc2ncnc3sc(C)c(C)c23)cc1
inactive: Potency [6] | Potency [7] | Potency [8] | Potency [9] | Potency [10] | Potency [11]

Cc1ccc(SCc2nnc(N)s2)cc1
inactive: activity change, negative = inhibition [12] 14.2% [at 17.2 µM] | activity change, negative = inhibition [13] -2.66% [at 17.2 µM] | outcome [14] | Potency [15] > 20.6 µM | Potency [6] | Potency [7] | activation [8] 8.48% [at 17.1 µM, percent relative to cAMP agonist control] | Potency [9] | activity change, negative = inhibition [10] 3.94% [at 30.8 µM] | activation [11] 7.74% [at 30.8 µM]

O=C1/C(=C\c2ccc(O)c(O)c2)C(c2ccccc2)=NN1c1ccccc1
active: Potency [6] 16.9 µM
inactive: Potency [7] | Potency [8] | Potency [9] | Potency [10] | Potency [11]

C/C(=N\NS(=O)(=O)c1ccccc1)c1cc(Cl)cc(Cl)c1O
inactive: Potency [7] | Potency [8] | Potency [10] | Potency [11]
active: Potency [6] 33.8 µM | Potency [9] 21.3 µM

O=C(NCCc1ccccc1)c1ccc2c(=O)[nH]c3c(C(=O)NCC4CCCO4)sc(=S)n3c2c1 (stereo not given)
active: Potency [6] 75.7 µM | Potency [9] 30.1 µM | Potency [18] 24.1 µM
inactive: Potency [7] | Potency [8] | Potency [10] | Potency [11]
-66.7%: activity [20]
-55.9%: activity [19]
-68.6%: activity [17]
